Structures are written as SMILES. “And” between values parts separate entries of the source, which are not always exact repeats. Identical values can stand only once. The whole screen tested about 100,000 compounds, of which about 770 (0.77%) were called active. Only a selection was taken, and actives are over-represented in it overall. Unmarked numbers belong to inactive results. No stated cut-off is given here; in the data, active means inhibition above about 50%; inactive means the rest.

For this assay, the target named is Gag-Pol polyprotein (Human immunodeficiency virus type 1 group M subtype B (isolate HXB2)) (UniProt P04585). In words: RNase H inhibition, HIV 1 Gag Pol polyprotein, FRET biochemical assay, screening (AID 372). As to conditions: HIV-1 RT RNase H, FRET RNA/DNA substrate fluorescence; at 10 µM; hits give high values.
As a reminder, the inhibition is the share of the control response that was lost under treatment. Consider `COc1ccccc1CC(=O)Nc1cccc(C)c1`, for which the inhibition is 0%. The same measure for `O=C1NC(=S)N/C1=C/c1ccc(-c2ccc([N+](=O)[O-])cc2Cl)o1`: 5%; for `O=C(N/N=C/c1cccc(/C=N/NC(=O)c2cccnc2)c1)c1cccnc1`: 0%. The same measure for `O=C1S/C(=C/c2ccc3c(c2)OCO3)C(=O)N1CN1CCCC1`: 10%; for `NN1CCN(Cc2cccc3ccccc23)CC1`: 7%. Turning to `Cc1ccc(S(=O)(=O)Oc2cccc(/C=C3\SC(N)=NC3=O)c2)cc1`, the inhibition was 15%.

`CC(=O)N(C1=C(N(C)C)C(=O)c2ccccc2C1=O)c1ccc(Br)cc1`: the inhibition was 1%. As for `Cc1ccc(-n2c(/C=C3/C(=O)N(C)c4ccc(Br)cc43)nc3ccccc3c2=O)cc1`, the inhibition was 2%. To `CC1=NN(c2ccc(C)cc2)C(=O)/C1=C\c1ccc2c(c1)OCO2` belongs 2%.

With `O=C1NC(=S)N(c2ccccc2F)C(=O)/C1=C/c1ccc(-c2ccc(Cl)cc2)o1`, the inhibition was 14%. To `O=C(COc1ccc(Cl)cc1Cl)Nc1ccc(-c2nc3ccccc3s2)c(O)c1` belongs 27%; to `Cc1c(OCC(N)=O)ccc2c1oc(=O)c1ccccc12`, 47%; to `COc1ccc(Br)cc1/C=C1/SC(N2CCCCC2)=NC1=O`, 14%. To `O=C(Cc1cccs1)Nc1ccc(/C=C/C(=O)c2ccccc2)cc1` belongs 8%. As for `O=C(c1ccccc1)c1ccc(O)c(O)c1`, the inhibition is 60% (active).

Take `COc1ccc(OCCOc2c(Cl)cc(/C=C3\SC(=S)NC3=O)cc2OC)cc1`: the inhibition was 47%. The same measure for `Cc1ccc(C)c(NCn2nnc3ccccc32)c1`: 10%; for `Br/C(=C\c1ccccc1)C1Nc2cccc3cccc(c23)N1`: 21%. The same measure for `COc1ccc2oc(=O)c(C(=O)Nc3cccc([N+](=O)[O-])c3)cc2c1`: 55% (active).

Take `CCOC(=O)c1sc(NC(=O)c2ccc(Br)o2)c(C(N)=O)c1C`: the inhibition was 0%. The same measure for `Cc1sc2nc(SCC(=O)NCCO)[nH]c(=O)c2c1C`: 2%; for `Cc1cc(=O)[nH]c(SCC(=O)c2ccc(Br)cc2)n1`: 4% and 9%. To `O=C(CC1SC(=Nc2ccccc2)N(c2ccccc2)C1=O)Nc1ccccc1` (configuration not stated) belongs 58% (active); to `COc1ccc(S(=O)(=O)n2nnc3ccccc32)cc1OC`, 2%. Consider `O=[N+]([O-])c1ccc(OCCCCN2CCOCC2)cc1`, for which the inhibition was 9%. The same measure for `COC(=O)C1=C(C(=O)OC)SC(=C2C(=S)C(C)(C)N(C(=O)/C=C/c3ccc(OC)c(OC)c3)c3ccc(C)cc32)S1`: 40%; for `O=C1N=C(N2CCN(c3ccccc3)CC2)S/C1=C\c1ccc(OCc2ccccc2)cc1`: 1%. The same measure for `Cc1ccc2nc(-c3c(-c4ccccc4)c4cc(C)ccc4[nH]c3=O)cc(-c3ccccc3)c2c1`: 31%. `CCc1nnc(NC(=O)c2cnccn2)s1`: the inhibition was 9%. Consider `O=C1OC2C=CC(Br)=CC2C=C1C(=O)N1CCSC1c1ccc2c3c(cccc13)CC2` (configuration not stated), for which the inhibition is 6%. For `CCCCN1C(=O)c2cccc3c(Cl)ccc1c23`, the inhibition was 44%. The same measure for `CN(CCO)c1nc(-c2ccccc2)c2cc(Cl)ccc2n1`: 50% (active). On to `COc1cc(/C=C2\SC(=S)NC2=O)ccc1OCCOc1ccccc1Cl`, for which the inhibition was 51% (active). To `O=C(NC(=S)Nc1ccc(Cl)cn1)c1cccc(F)c1` belongs 13%; to `O=C1c2ccccc2C(=O)N1c1ccc(-c2nc3ccccc3[nH]2)cc1`, 0%.

`CCOc1cc(/C=N/n2cnnc2)cc(Cl)c1OCCOc1cc(C)ccc1C(C)C`: the inhibition is 10%. The same measure for `CCOC(=O)C1=C(C)N=c2s/c(=C\c3ccc(-c4cc(C)c(C)c([N+](=O)[O-])c4)o3)c(=O)n2C1c1ccccc1` (configuration not stated): 46%. `CC1=NN(c2ccc(S(N)(=O)=O)cc2)C(=O)/C1=C\c1ccc(-c2ccc(Cl)c(C(=O)O)c2)o1`: the inhibition is 6%. Regarding `C=CCn1cc(/C=c2\sc3n(c2=O)C(c2ccc(OC)cc2)C(C(=O)OCC)=C(C)N=3)c2ccccc21` (configuration not stated), the inhibition was 15%. The same measure for `O=C(O)C1Nc2ccc(F)cc2C2C=CCC12` (configuration not stated): 12%; for `COc1cc(/C=C2\C(=O)N(c3nc(-c4ccc(Cl)cc4)cs3)N=C2C)cc(OC)c1OC`: 45%; for `CCc1nc(NC(=O)NS(=O)(=O)c2ccccc2C(=O)OC)nc(OC)n1`: 6%. In the case of `O=C(Nc1ccc(S(=O)(=O)N2CCCCCC2)cc1)c1ccc(Cl)cc1Cl`, the inhibition was 8%. To `O=C(Nc1ccccc1)ON=C1c2ccccc2-c2ccccc21` belongs 42%. For the molecule `OCCNc1nc(-c2ccccc2Cl)nc2ccccc12`, the inhibition is 0%. `O=C(Nc1cccc2ccccc12)ON=C1c2ccccc2-c2ccccc21`: the inhibition was 56% (active). To `O=C(/C=C/c1cccc([N+](=O)[O-])c1)Nc1ccc(-c2nc3ccccc3o2)cc1` belongs 54% (active); to `CCC(=O)Nc1ccc(NC(=S)NC(=O)c2ccco2)cc1`, 0%; to `Cc1ccc(C)n1-c1ccc(Cl)cc1C(=O)O`, 16%. Regarding `CCOc1cc(C(=S)N2CCOCC2)cc(Br)c1O`, the inhibition is 13%.

As to `COC(=O)C1=C(C)NC2=C(C(=O)CC(c3ccccc3)C2)C1c1cc(Br)c(O)c(OC)c1` (configuration not stated), the inhibition was 15%.

For the molecule `CCN(CC)CCCCCCOc1ccccc1OC`, the inhibition was 8%.

In the case of `CCN1C(=O)/C(=C2\SC(=S)N(c3ccc(Br)cc3)C2=O)c2ccccc21`, the inhibition was 57% (active). As for `C=CCn1c(=O)c(C(=O)NCCCO)c(O)c2ccccc21`, the inhibition was 11%. The same measure for `CCOc1ccc(C(=O)Nc2ccc(-c3nc4ccc(C)cc4o3)cc2)cc1Cl`: 59% (active); for `COC(=O)c1c(N)sc(C(=O)Nc2ccc(C)cc2)c1C`: 0%; for `COC(=O)c1cc(NC(=O)c2ccc(-c3ccccc3[N+](=O)[O-])o2)cc(C(=O)OC)c1`: 45%. The same measure for `COc1ccccc1CNC(=O)c1cccc(C)c1`: 2%. To `O=C(Nc1ccc2oc(-c3ccc(Cl)c(Cl)c3)nc2c1)c1ccc(F)cc1` belongs 60% (active); to `COc1ccc(-n2nnnc2SCC(=O)Nc2c(C)cc(C)cc2C)cc1`, 12%. Take `Cc1cc2nc(-c3ccc(C)c(NC(=O)c4cccc([N+](=O)[O-])c4)c3)oc2cc1C`: the inhibition is 15%. To `C=CCOc1ccc(/C=C2\SC(N3CCN(c4ccccc4)CC3)=NC2=O)cc1` belongs 13%.
